According to PubChem BioAssay (NCATS):
Records with an inconclusive call do not appear. Activity calls are given as the source filed them. Unless noted, calls follow the shape of the dose curve; as a rule, active = well fitted curve in the direction sought with a large enough effect; inconclusive = small, poorly fitted or top-dose-only effect, or another doubt; inactive = no such curve, though single readings can be large; an effect the other way counts as inactive or inconclusive.

Tests used:
[1] = target: Glutaminase kidney isoform, mitochondrial (Homo sapiens) (UniProt O94925); assay: qHTS for Inhibitors of Glutaminase (GLS): LOPAC Validation (AID 624146); also: nearly all actives have a fitted effect of over 60% in size; also: potency is read from the fitted curve at half-maximal effect
Summary of the method: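 Assay buffer: 45 mM KH2PO4 pH 8.2, 0.02% Tween-20. hKGA acts on L-glutamine (1 mM solution added); product glutamate is reported by an oxidase/peroxidase Amplex Red coupling, with fluorescence taken at baseline and 30 min.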

[2] = qHTS of Trypanosoma Brucei Inhibitors: LOPAC Validation (AID 624147); also: 0% is about no effect
Summary of the method: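 Activity of T. brucei pyruvate kinase was followed by Kinase-Glo Plus luminescence after the enzyme reacted 45 min at room temperature with 130 uM ADP (final) and substrate. Test compounds were added before ADP at multiple concentrations.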

[3] = target: Glucagon-like peptide 1 receptor (Homo sapiens) (UniProt P43220); assay: qHTS of GLP-1 Receptor Agonists: LOPAC Validation (AID 624148);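 also: 0% is about no effect; higher luminescence signal means agonism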
Summary of the method: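 HEK293 cells stably co-expressing GLP-1R and a cAMP-responsive luciferase reporter, plated 12 hours before compound, then incubated 4-6 hr at 37 deg C. Luminescence read 12 min after detection reagent.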

[4] = HTS Assay for Allosteric Antagonists of the Human D2 Dopamine Receptor: Hit Validation in HTRF (AID 624455); also: potency is read from the fitted curve at half-maximal effect
Summary of the method: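 HTRF read-out; cells stably expressing D1 receptor; hits scored for inhibition of D1-mediated response. Primary screen: calcium flux, force-coupled inducible Hek293 Trex D2 line, antagonism vs EC80 dopamine.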

[5] = qHTS assay for small molecule activators of the p53 signaling pathway (AID 651743; active = well fitted activation curve with a large enough effect in the signal ratio, not every such curve was filed as active; the % refers to the signal ratio; also: series mostly up to about 92 µM; % of control where 0% means no effect); details: HCT-116 p53RE-bla, beta-lactamase FRET ratio, 16 h; stronger effect = higher value
Summary of the method: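 Reporter: beta-lactamase driven by p53 response elements, stably integrated in HCT-116 cells. Cells seeded at 4,000/well, 5 h preincubation, compound (DMSO) 16 h at 37 C; B/G FRET substrate 2 h RT; fluorescence intensity read.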

[6] = qHTS assay for small molecule activators of the nuclear factor-kappa B (NF-kB) signaling pathway (AID 651749; active = well fitted activation curve with a large enough effect in the signal ratio; the % refers to the signal ratio; also: series mostly up to about 77 µM; % of control where 0% means no effect); details: NF-kB-bla ME-180 cells, beta-lactamase FRET ratio, 16 h; stronger effect = higher value
Summary of the method: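 NF-kB-bla ME-180 cells, 2,000/well; 23 nL compound or DMSO pinned; 16 hr, 37C/5% CO2; beta-lactamase FRET read-out.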

[7] = qHTS assay for environmental chemicals that activate the Aryl hydrocarbon Receptor (AhR) signaling pathway (AID 651777); details: 1A2-DRE human hepatoma cells, luciferase, 24 h; stronger effect = higher value; also: % of control where 0% means no effect; nearly all actives have a fitted effect of over 15% in size
Summary of the method: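 Quantitative HTS in stably transfected human liver-derived cells whose luciferase gene sits downstream of the CYP1A2 promoter and dioxin response element. After 24 hr exposure at 37 C, One-Glo luminescence was measured.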

[8] = target: Peroxisome proliferator-activated receptor alpha (Homo sapiens) (UniProt Q07869); assay: qHTS assay for small molecule agonists of the peroxisome proliferator-activated receptor alpha (PPARalpha) signaling pathway (AID 651778); details: PathHunter PPARalpha complementation, chemiluminescence, 6 h; max response: stronger effect = higher value; also: % of control where 0% means no effect
Summary of the method: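 Enzyme-fragment complementation assay in which ligand-bound PPARalpha translocates and forms an active enzyme that generates chemiluminescence. Cells were plated overnight, exposed to compound for 6 hr at 37 C, and then given detection reagent for 60 min at room temperature.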

[9] = qHTS of Nrf2 Activators: LOPAC Validation (AID 624149); also: 0% is about no effect
Summary of the method: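 AREc32_Fluc cells, 1000/well, OPTI-MEM + 5% FBS, o/n 37 deg C 5% CO2; compound pin-transfer, 24 hr 37 deg C; Steady-Glo 30 min RT, luminescence read.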

[10] = target: Tumor susceptibility gene 101 protein (Homo sapiens) (UniProt Q99816); assay: qHTS Assay for Iinhibitors of HIV-1 Budding by Blocking the Interaction of PTAP/TSG101: Hit Validation (AID 651600); also: % is scaled to controls: 0 for no effect and ±100 for the full control effect; nearly all actives have a fitted effect of over 70% in size
Summary of the method: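 Displacement of a FITC-labeled PTAP-motif peptide (50 nM) from the Tsg101 binding domain (10 uM) was monitored by fluorescence polarization after a 20 min room-temperature incubation.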

Chain of Glucagon-like peptide 1 receptor (Homo sapiens) (P43220 whole entry, looked up): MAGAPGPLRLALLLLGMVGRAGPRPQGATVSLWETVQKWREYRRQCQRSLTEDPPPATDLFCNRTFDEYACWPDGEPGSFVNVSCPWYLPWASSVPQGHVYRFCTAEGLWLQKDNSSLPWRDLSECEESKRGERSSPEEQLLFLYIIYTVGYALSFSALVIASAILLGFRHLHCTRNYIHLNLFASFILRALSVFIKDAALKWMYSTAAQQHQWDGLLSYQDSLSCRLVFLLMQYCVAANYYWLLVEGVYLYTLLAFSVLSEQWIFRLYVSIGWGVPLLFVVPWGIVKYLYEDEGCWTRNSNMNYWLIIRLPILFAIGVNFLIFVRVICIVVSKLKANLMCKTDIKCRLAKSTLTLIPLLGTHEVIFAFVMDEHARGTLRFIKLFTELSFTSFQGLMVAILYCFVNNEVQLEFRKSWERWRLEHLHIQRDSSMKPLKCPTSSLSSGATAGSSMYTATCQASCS
Chain of Glutaminase kidney isoform, mitochondrial (Homo sapiens) (O94925 whole entry, looked up, canonical isoform): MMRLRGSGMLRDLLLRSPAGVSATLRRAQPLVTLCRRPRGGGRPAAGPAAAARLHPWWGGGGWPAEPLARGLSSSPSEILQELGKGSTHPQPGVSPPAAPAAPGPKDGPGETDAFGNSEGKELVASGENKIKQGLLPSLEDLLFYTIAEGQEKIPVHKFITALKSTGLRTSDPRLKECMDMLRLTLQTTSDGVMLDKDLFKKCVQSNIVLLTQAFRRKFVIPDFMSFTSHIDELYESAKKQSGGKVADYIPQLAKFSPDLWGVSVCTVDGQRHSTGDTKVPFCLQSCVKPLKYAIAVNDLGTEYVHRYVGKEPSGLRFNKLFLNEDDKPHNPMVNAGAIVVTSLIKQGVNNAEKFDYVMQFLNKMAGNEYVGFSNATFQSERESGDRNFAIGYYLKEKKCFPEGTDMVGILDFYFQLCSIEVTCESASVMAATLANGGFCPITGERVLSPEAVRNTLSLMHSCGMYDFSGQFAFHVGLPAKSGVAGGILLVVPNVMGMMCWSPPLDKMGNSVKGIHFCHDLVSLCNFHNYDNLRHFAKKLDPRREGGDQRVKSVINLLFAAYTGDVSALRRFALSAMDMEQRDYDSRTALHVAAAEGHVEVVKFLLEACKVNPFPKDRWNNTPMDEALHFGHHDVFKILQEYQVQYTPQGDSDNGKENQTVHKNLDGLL
Chain of Peroxisome proliferator-activated receptor alpha (Homo sapiens) (Q07869 whole entry, looked up, the tested form may be a part): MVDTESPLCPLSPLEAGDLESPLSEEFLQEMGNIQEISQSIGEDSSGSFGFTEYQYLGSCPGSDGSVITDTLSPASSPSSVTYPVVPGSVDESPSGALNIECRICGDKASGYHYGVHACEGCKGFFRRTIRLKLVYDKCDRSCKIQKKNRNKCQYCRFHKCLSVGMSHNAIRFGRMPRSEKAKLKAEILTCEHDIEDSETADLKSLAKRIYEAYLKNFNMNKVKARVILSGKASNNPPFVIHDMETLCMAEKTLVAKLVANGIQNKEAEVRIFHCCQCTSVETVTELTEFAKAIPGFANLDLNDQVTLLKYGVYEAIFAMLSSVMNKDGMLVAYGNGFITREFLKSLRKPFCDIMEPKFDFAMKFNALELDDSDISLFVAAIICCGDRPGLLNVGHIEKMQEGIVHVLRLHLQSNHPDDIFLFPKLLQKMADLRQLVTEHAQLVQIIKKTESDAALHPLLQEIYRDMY
Chain of Tumor susceptibility gene 101 protein (Homo sapiens) (Q99816 whole entry, looked up, the tested form may be a part): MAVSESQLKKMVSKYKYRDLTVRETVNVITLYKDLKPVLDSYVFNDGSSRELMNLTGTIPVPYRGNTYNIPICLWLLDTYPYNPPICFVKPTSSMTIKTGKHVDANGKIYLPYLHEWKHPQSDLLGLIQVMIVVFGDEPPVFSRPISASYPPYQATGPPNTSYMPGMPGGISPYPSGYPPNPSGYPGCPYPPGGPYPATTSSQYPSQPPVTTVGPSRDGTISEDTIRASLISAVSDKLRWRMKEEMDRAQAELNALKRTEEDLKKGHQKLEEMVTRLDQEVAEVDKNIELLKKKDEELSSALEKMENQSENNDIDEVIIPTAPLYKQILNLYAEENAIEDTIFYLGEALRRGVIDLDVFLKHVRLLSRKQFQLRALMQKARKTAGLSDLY

CC1=C(/C=C/C(C)=C/C=C/C(C)=C\C(=O)O)C(C)(C)CCC1
inactive: Potency [1] | Potency [2] | Potency [3] | Potency [4] | activation [5] -4.89% | activation [6] -1.8% | activation [7] 6.61% | max response [8] 0.529%

O=C(O)/C=C/c1ccc(O)c(O)c1
active: Potency [1] 2000 nM
inactive: Potency [3] | Potency [9] | Potency [4]

CN(C)CCC(c1ccc(Br)cc1)c1ccccn1 (stereo unspecified)
inactive: Potency [2] | Potency [3] | Potency [9] | Potency [4]

Nc1nc2[nH]c(=O)cnc2c(=O)[nH]1
inactive: Potency [1] | Potency [2] | Potency [3] | Potency [9] | Potency [4]

CC(C)NCC(O)COc1ccc(CC(N)=O)cc1 (stereo unspecified)
inactive: Potency [1] | Potency [3] | Potency [9]

Cc1ccccc1/C=C/C1=NCCN1
inactive: Potency [1] | Potency [2] | Potency [3] | Potency [4]

CC[C@@H]1Cc2cc(O)ccc2C2=C1c1ccc(O)cc1C[C@H]2CC
inactive: Potency [2] | Potency [3] | max response [8] -2.38%
active: Potency [1] 794 nM

c1ccc(C(NCc2cccnc2)(c2ccccc2)c2ccccc2)cc1
inactive: Potency [2] | Potency [3] | Potency [9] | Potency [4]

COc1cc(N)c(Cl)cc1C(=O)OCCN1CCCCC1
inactive: Potency [1] | Potency [2] | Potency [3] | Potency [4]

Nc1ncnc2c1c(-c1ccc(Oc3ccccc3)cc1)cn2C1CCCC1
inactive: Potency [2] | Potency [3] | Potency [4]

C=C1C[C@@]23CC[C@H]4[C@@](C)(CCC[C@@]4(C)C(=O)OC4OC(CO)C(O)C(O)C4O)[C@@H]2CC[C@]1(OC1OC(CO)C(O)C(O)C1OC1OC(CO)C(O)C(O)C1O)C3 (stereo partly specified)
inactive: Potency [1] | Potency [2] | Potency [3] | Potency [4]

C[C@](Cc1ccc(O)c(O)c1)(NN)C(=O)O
inactive: Potency [3] | Potency [9]
active: Potency [1] 1580 nM

N=C(N)c1ccc(OCCCCCOc2ccc(C(=N)N)cc2)cc1 (tested in a mixture with another compound)
inactive: Potency [1] | Potency [2] | Potency [3] | Potency [4]

CN(C)CCCc1cc(C(=O)Nc2ccc(-c3ccncc3)cc2)ccc1O
inactive: Potency [1] | Potency [2] | Potency [9]

COc1cc([C@@H]2c3cc4c(cc3[C@H](O)C3COC(=O)[C@@H]32)OCO4)cc(OC)c1OC (stereo partly specified)
inactive: Potency [3] | Potency [9]

CC(C)NC[C@H](O)COc1cccc2ccccc12
inactive: Potency [1] | Potency [3] | Potency [9] | Potency [4]

Cn1cc(C(F)(F)F)nc1-c1ccc(OCC(O)CNCCOc2ccc(O)c(C(N)=O)c2)cc1 (stereo unspecified)
inactive: Potency [2] | Potency [3] | Potency [9] | Potency [4]

O=c1oc(Cl)c(Cl)c2ccccc12
inactive: Potency [1] | Potency [2] | Potency [3] | Potency [4]

CN1CCCC1CCOC(C)(c1ccccc1)c1ccc(Cl)cc1 (stereo unspecified)
inactive: Potency [1] | Potency [2] | Potency [3] | Potency [9] | Potency [4] | outcome [10]

CCCCCCCC/C=C\CCCCCCCC(=O)NCCc1ccc(O)c(O)c1
inactive: Potency [2] | Potency [3]
active: Potency [4] 651 nM

COc1ccc(-c2cc3ncc(C)n3c(Nc3ncccc3C(N)=O)n2)cc1OC
inactive: Potency [1] | Potency [2] | Potency [3] | Potency [9] | Potency [4]

Cc1cccc(C)c1OCC(N)C(C)C (stereo unspecified)
inactive: Potency [1] | Potency [2] | Potency [3] | Potency [4]

CN1CCc2cc(Cl)c(O)cc2[C@@H](c2ccccc2)C1
inactive: Potency [2] | Potency [3] | Potency [9]

CN1Cc2sccc2C(c2ccc(O)c(O)c2)C1 (stereo unspecified)
active: Potency [4] 16.4 nM
inactive: Potency [2] | Potency [3] | Potency [9]

CCCCCCN(CCCCCC)C(=O)Cc1c(-c2ccc(F)cc2)[nH]c2ccccc12
inactive: Potency [2] | Potency [3] | Potency [9] | Potency [4]

OC[C@H]1O[C@H](n2cnc3c(N[C@H]4CCC[C@@H]4O)ncnc32)[C@H](O)[C@@H]1O
inactive: Potency [1] | Potency [2] | Potency [3] | Potency [4]

CC1CCN(CC[C@H]2CCCN2S(=O)(=O)c2cccc(O)c2)CC1
inactive: Potency [1] | Potency [2] | Potency [3] | Potency [9] | Potency [4]

CCC1(O)CC2CN(CCc3c([nH]c4ccccc34)[C@@](C(=O)OC)(c3cc4c(cc3OC)N(C)C3[C@]45CCN4CC=C[C@@](CC)([C@@H](OC(C)=O)[C@]3(O)C(=O)OC)[C@H]45)C2)C1 (stereo partly specified)
active: Potency [1] 8910 nM
inactive: Potency [2] | Potency [3] | Potency [4]

CCCCCCC(=O)OC1CC(C)(C)NC(C)(C)C1
inactive: Potency [1] | Potency [2] | Potency [3] | Potency [4]

O=c1cc(-c2ccccc2)[nH]c2nc(Cl)ccc12
inactive: Potency [1] | Potency [2] | Potency [3] | Potency [4]
